Test results taken from the supplement of paper PMC7411054.
Structures can show the parent of a compound that is named as a salt.

How the values were obtained:
Assay in all cases: phenotypically active (imaging signature differs from DMSO and reproducible) at any of 0.3-9 uM (binary (1 = active, 0 = inactive)); higher = active
Conditions in all cases: treatment time: 24 h
A549-ACTB-RAB5A = test system: A549-ACTB-RAB5A
Procedure, shortened: (§1)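 Phenotypic activity depended on meeting both a deviation and a reproducibility criterion. The fifteen gene-edited A549, HepG2 and WPMY1 reporter lines were treated at 0.3, 1, 3 or 9 µM for 24 h, four wells each, then imaged live with features normalised to solvent control wells. Deviation required ≥3 of 4 wells past the 95th percentile of control Euclidean distances, and reproducibility a median replicate Pearson correlation above the 95th percentile of non-replicates.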

A549-CANX-COX4 = test system: A549-CANX-COX4
Procedure, shortened: as §1

A549-GM130-SQSTM1 = test system: A549-GM130-SQSTM1
Procedure, shortened: as §1

A549-TP53BP1-CLTA = test system: A549-TP53BP1-CLTA
Procedure, shortened: as §1

A549-TUBA1B-RELA = test system: A549-TUBA1B-RELA
Procedure, shortened: as §1

HepG2-ACTB-RAB5A = test system: HepG2-ACTB-RAB5A
Procedure, shortened: as §1

HepG2-CANX-COX4 = test system: HepG2-CANX-COX4
Procedure, shortened: as §1

HepG2-GM130-SQSTM1 = test system: HepG2-GM130-SQSTM1
Procedure, shortened: as §1

HepG2-TP53BP1-CLTA = test system: HepG2-TP53BP1-CLTA
Procedure, shortened: as §1

HepG2-TUBA1B-RELA = test system: HepG2-TUBA1B-RELA
Procedure, shortened: as §1

WPMY1-ACTB-RAB5A = test system: WPMY1-ACTB-RAB5A
Procedure, shortened: as §1

WPMY1-CANX-COX4 = test system: WPMY1-CANX-COX4
Procedure, shortened: as §1

WPMY1-GM130-SQSTM1 = test system: WPMY1-GM130-SQSTM1
Procedure, shortened: as §1

WPMY1-TP53BP1-CLTA = test system: WPMY1-TP53BP1-CLTA
Procedure, shortened: as §1

WPMY1-TUBA1B-RELA = test system: WPMY1-TUBA1B-RELA
Procedure, shortened: as §1

Measured: phenotypically active

CC[N+](C)(CC)CCOC(=O)C1c2ccccc2Oc2ccccc21 [methantheline]
inactive: A549-ACTB-RAB5A 0 | A549-CANX-COX4 0 | A549-GM130-SQSTM1 0 | A549-TP53BP1-CLTA 0 | A549-TUBA1B-RELA 0 | HepG2-ACTB-RAB5A 0 | HepG2-CANX-COX4 0 | HepG2-GM130-SQSTM1 0 | HepG2-TP53BP1-CLTA 0 | HepG2-TUBA1B-RELA 0 | WPMY1-ACTB-RAB5A 0 | WPMY1-CANX-COX4 0 | WPMY1-GM130-SQSTM1 0 | WPMY1-TP53BP1-CLTA 0 | WPMY1-TUBA1B-RELA 0

O=C(O)c1c(Sc2ccccc2)c2cc(Cl)ccc2n1Cc1ccc(Cl)cc1
inactive: A549-ACTB-RAB5A 0 | A549-CANX-COX4 0 | A549-GM130-SQSTM1 0 | A549-TP53BP1-CLTA 0 | A549-TUBA1B-RELA 0 | HepG2-ACTB-RAB5A 0 | HepG2-CANX-COX4 0 | HepG2-GM130-SQSTM1 0 | HepG2-TP53BP1-CLTA 0 | HepG2-TUBA1B-RELA 0 | WPMY1-ACTB-RAB5A 0 | WPMY1-CANX-COX4 0 | WPMY1-GM130-SQSTM1 0 | WPMY1-TP53BP1-CLTA 0 | WPMY1-TUBA1B-RELA 0

C(=C/c1ccccc1)/CN1CCN(C(c2ccccc2)c2ccccc2)CC1 [cinnarazine]
inactive: A549-ACTB-RAB5A 0 | A549-CANX-COX4 0 | A549-GM130-SQSTM1 0 | A549-TP53BP1-CLTA 0 | A549-TUBA1B-RELA 0 | HepG2-ACTB-RAB5A 0 | HepG2-CANX-COX4 0 | HepG2-GM130-SQSTM1 0 | HepG2-TP53BP1-CLTA 0 | HepG2-TUBA1B-RELA 0 | WPMY1-ACTB-RAB5A 0 | WPMY1-CANX-COX4 0 | WPMY1-GM130-SQSTM1 0 | WPMY1-TP53BP1-CLTA 0 | WPMY1-TUBA1B-RELA 0

O=c1[nH]cnc2[nH]ncc12 [Allopurinol]
inactive: A549-ACTB-RAB5A 0 | A549-CANX-COX4 0 | A549-GM130-SQSTM1 0 | A549-TP53BP1-CLTA 0 | A549-TUBA1B-RELA 0 | HepG2-ACTB-RAB5A 0 | HepG2-CANX-COX4 0 | HepG2-GM130-SQSTM1 0 | HepG2-TP53BP1-CLTA 0 | HepG2-TUBA1B-RELA 0 | WPMY1-ACTB-RAB5A 0 | WPMY1-CANX-COX4 0 | WPMY1-GM130-SQSTM1 0 | WPMY1-TP53BP1-CLTA 0 | WPMY1-TUBA1B-RELA 0

CO/N=C/C1=CCCN(C)C1 [Milameline hydrochloride]
inactive: A549-ACTB-RAB5A 0 | A549-CANX-COX4 0 | A549-GM130-SQSTM1 0 | A549-TP53BP1-CLTA 0 | A549-TUBA1B-RELA 0 | HepG2-ACTB-RAB5A 0 | HepG2-CANX-COX4 0 | HepG2-GM130-SQSTM1 0 | HepG2-TP53BP1-CLTA 0 | HepG2-TUBA1B-RELA 0 | WPMY1-ACTB-RAB5A 0 | WPMY1-CANX-COX4 0 | WPMY1-GM130-SQSTM1 0 | WPMY1-TP53BP1-CLTA 0 | WPMY1-TUBA1B-RELA 0

CCOC(=O)[C@H](CCc1ccccc1)N[C@@H](C)C(=O)N1[C@H](C(=O)O)C[C@@H]2CCC[C@@H]21 [ramipril]
inactive: A549-ACTB-RAB5A 0 | A549-CANX-COX4 0 | A549-GM130-SQSTM1 0 | A549-TP53BP1-CLTA 0 | A549-TUBA1B-RELA 0 | HepG2-ACTB-RAB5A 0 | HepG2-CANX-COX4 0 | HepG2-GM130-SQSTM1 0 | HepG2-TP53BP1-CLTA 0 | HepG2-TUBA1B-RELA 0 | WPMY1-ACTB-RAB5A 0 | WPMY1-CANX-COX4 0 | WPMY1-GM130-SQSTM1 0 | WPMY1-TP53BP1-CLTA 0 | WPMY1-TUBA1B-RELA 0

Cc1cc2cc(NS(=O)(=O)c3ccc(C#N)cc3)ccc2n(C)c1=O
inactive: A549-ACTB-RAB5A 0 | A549-CANX-COX4 0 | A549-GM130-SQSTM1 0 | A549-TP53BP1-CLTA 0 | A549-TUBA1B-RELA 0 | HepG2-ACTB-RAB5A 0 | HepG2-CANX-COX4 0 | HepG2-GM130-SQSTM1 0 | HepG2-TP53BP1-CLTA 0 | HepG2-TUBA1B-RELA 0 | WPMY1-ACTB-RAB5A 0 | WPMY1-CANX-COX4 0 | WPMY1-GM130-SQSTM1 0 | WPMY1-TP53BP1-CLTA 0 | WPMY1-TUBA1B-RELA 0

C[C@H]1[C@H](C)CC[C@]2(C(=O)O)CC[C@]3(C)C(=CC[C@@H]4[C@@]5(C)CC[C@H](O)C(C)(C)[C@@H]5CC[C@]43C)[C@H]12 [Ursolic acid]
inactive: A549-ACTB-RAB5A 0 | A549-CANX-COX4 0 | A549-GM130-SQSTM1 0 | A549-TP53BP1-CLTA 0 | A549-TUBA1B-RELA 0 | HepG2-ACTB-RAB5A 0 | HepG2-CANX-COX4 0 | HepG2-GM130-SQSTM1 0 | HepG2-TP53BP1-CLTA 0 | HepG2-TUBA1B-RELA 0 | WPMY1-ACTB-RAB5A 0 | WPMY1-CANX-COX4 0 | WPMY1-GM130-SQSTM1 0 | WPMY1-TP53BP1-CLTA 0 | WPMY1-TUBA1B-RELA 0

CCOC(=O)[C@H](CCc1ccccc1)N[C@H]1CCc2ccccc2N(CC(=O)O)C1=O [benazepril]
inactive: A549-ACTB-RAB5A 0 | A549-CANX-COX4 0 | A549-GM130-SQSTM1 0 | A549-TP53BP1-CLTA 0 | A549-TUBA1B-RELA 0 | HepG2-ACTB-RAB5A 0 | HepG2-CANX-COX4 0 | HepG2-GM130-SQSTM1 0 | HepG2-TP53BP1-CLTA 0 | HepG2-TUBA1B-RELA 0 | WPMY1-ACTB-RAB5A 0 | WPMY1-CANX-COX4 0 | WPMY1-GM130-SQSTM1 0 | WPMY1-TP53BP1-CLTA 0 | WPMY1-TUBA1B-RELA 0

Cc1cc(C)nc(SCC(=O)Nc2ncc(Cc3cccc4ccccc34)s2)n1
inactive: A549-ACTB-RAB5A 0 | A549-CANX-COX4 0 | A549-GM130-SQSTM1 0 | A549-TP53BP1-CLTA 0 | A549-TUBA1B-RELA 0 | HepG2-ACTB-RAB5A 0 | HepG2-CANX-COX4 0 | HepG2-GM130-SQSTM1 0 | HepG2-TP53BP1-CLTA 0 | HepG2-TUBA1B-RELA 0 | WPMY1-ACTB-RAB5A 0 | WPMY1-CANX-COX4 0 | WPMY1-GM130-SQSTM1 0 | WPMY1-TP53BP1-CLTA 0 | WPMY1-TUBA1B-RELA 0

NC(=O)OCC(COC(N)=O)c1ccccc1 [felbamate]
inactive: A549-ACTB-RAB5A 0 | A549-CANX-COX4 0 | A549-GM130-SQSTM1 0 | A549-TP53BP1-CLTA 0 | A549-TUBA1B-RELA 0 | HepG2-ACTB-RAB5A 0 | HepG2-CANX-COX4 0 | HepG2-GM130-SQSTM1 0 | HepG2-TP53BP1-CLTA 0 | HepG2-TUBA1B-RELA 0 | WPMY1-ACTB-RAB5A 0 | WPMY1-CANX-COX4 0 | WPMY1-GM130-SQSTM1 0 | WPMY1-TP53BP1-CLTA 0 | WPMY1-TUBA1B-RELA 0

O=C(O)c1cc(/N=N/c2ccc(O)c(C(=O)O)c2)ccc1O [olsalazine]
inactive: A549-ACTB-RAB5A 0 | A549-CANX-COX4 0 | A549-GM130-SQSTM1 0 | A549-TP53BP1-CLTA 0 | A549-TUBA1B-RELA 0 | HepG2-ACTB-RAB5A 0 | HepG2-CANX-COX4 0 | HepG2-GM130-SQSTM1 0 | HepG2-TP53BP1-CLTA 0 | HepG2-TUBA1B-RELA 0 | WPMY1-ACTB-RAB5A 0 | WPMY1-CANX-COX4 0 | WPMY1-GM130-SQSTM1 0 | WPMY1-TP53BP1-CLTA 0 | WPMY1-TUBA1B-RELA 0
